Experimental data reported in the supplement of paper PMC10849652.
The full data set covers some 7,900 targets. This sample favours those with a hit. About 0.6% of all pairs of compound and target were hits. Unmarked numbers belong to inactive results.

Legend:
Experiment in all cases: log2 fold change, soluble protein after heating vs DMSO (PISA); higher = thermal stabilisation; K562 cells, 10 uM, 30 min; active = over 0.2 and 3.5 SD of the protein, either way, in both replicates (recomputed)
[1] = compound: CC[C@@H]1C(=O)N(C)c2cnc(Nc3ccc(C(=O)NC4CCN(C)CC4)cc3OC)nc2N1C1CCCC1
In short: (§1)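 K562 cells at 2×10^6 cells/mL were treated with 10 μM compound for 30 min. Aliquots were heated for 3 min across 48°C-58°C, pooled, and extracted in PBS with 0.5% NP-40 at 4°C; soluble protein was the supernatant after 21,000xg for 90 min. Soluble protein was quantified by TMTpro 16plex LC-MS/MS with channel sums equalised, and reported as log2 fold change in thermal stability against DMSO controls, with values from duplicates.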

volasertib = compound: CC[C@@H]1C(=O)N(C)c2cnc(Nc3ccc(C(=O)N[C@H]4CC[C@H](N5CCN(CC6CC6)CC5)CC4)cc3OC)nc2N1C(C)C [volasertib]
In short: as §1

[2] = compound: CC[C@H](C)N1C=C(C2=C(C=C(C=C21)C3=CN=C(C=C3)N4CCNCC4)C(=O)NCC5=C(C=C(NC5=O)C)C)C
In short: as §1

epoxomicin = compound: CC[C@H](C)[C@@H](C(=O)N[C@@H]([C@@H](C)O)C(=O)N[C@@H](CC(C)C)C(=O)[C@]1(CO1)C)NC(=O)[C@H]([C@@H](C)CC)N(C)C(=O)C [epoxomicin]
In short: as §1

[3] = compound: CCn1c(C(=O)N(C2CC2)C2CC2)cc2c3c(ncn3C)c(Nc3cc(C)n(C)n3)nc21
In short: as §1

[4] = compound: CCn1cc(-c2ccnc3[nH]c(-c4cccc(CN(C)C)c4)cc23)c(-c2ccc(NC(=O)N(C)C)cc2)n1
In short: as §1

rosiglitazone = compound: CN(CCOC1=CC=C(C=C1)C[C@H]2C(=O)NC(=O)S2)C3=CC=CC=N3 (racemic) [rosiglitazone]
In short: as §1

[5] = compound: CN1C2=C(C3=C1C(=O)N(N=C3)CC4=CC(=CC=C4)N)SC(=C2)S(=O)C
In short: as §1

[6] = compound: CN1CCC(CNc2ccc3ncc(-c4cccc(OC(F)(F)F)c4)n3n2)CC1
In short: as §1

saracatinib = compound: CN1CCN(CCOc2cc(OC3CCOCC3)c3c(Nc4c(Cl)ccc5c4OCO5)ncnc3c2)CC1 [saracatinib]
In short: as §1

sotrastaurin = compound: CN1CCN(c2nc(C3=C(c4c[nH]c5ccccc45)C(=O)NC3=O)c3ccccc3n2)CC1 [sotrastaurin]
In short: as §1

alvocidib = compound: CN1CC[C@H](c2c(O)cc(O)c3c(=O)cc(-c4ccccc4Cl)oc23)[C@H](O)C1 [alvocidib]
In short: as §1

[7] = compound: CNC(=O)C1=CC=CC=C1NC2=NC(=NC=C2Cl)NC3=C(C=C(C=C3)N4CCOCC4)OC
In short: as §1

rucaparib = compound: CNCc1ccc(-c2[nH]c3cc(F)cc4c3c2CCNC4=O)cc1 [rucaparib]
In short: as §1

[8] = compound: CNc1nc(-c2ccc3c(N)n[nH]c3c2)cc(N2C[C@@H](C(=O)NC3CCCCC3)CC[C@H]2C)n1
In short: as §1

encorafenib = compound: COC(=O)N[C@@H](C)CNc1nccc(-c2cn(C(C)C)nc2-c2cc(Cl)cc(NS(C)(=O)=O)c2F)n1 [encorafenib]
In short: as §1

Tubastatin A = compound: CN1CCc2c(c3ccccc3n2Cc2ccc(C(=O)NO)cc2)C1 [Tubastatin A]
In short: as §1

defactinib = compound: CNC(=O)c1ccc(Nc2ncc(C(F)(F)F)c(NCc3nccnc3N(C)S(C)(=O)=O)n2)cc1 [defactinib]
In short: as §1

[9] = compound: COC(=O)[C@H](CCSC)NC(=O)C1=C(C=C(C=C1)NC[C@H](CS)N)C2=CC=CC=C2
In short: as §1

[10] = compound: CN(C)CC(=O)Nc1ccc2[nH]c(=O)c3ccccc3c2c1
In short: as §1

UniProt Q86TB9, sequence (Q86TB9 whole entry, looked up): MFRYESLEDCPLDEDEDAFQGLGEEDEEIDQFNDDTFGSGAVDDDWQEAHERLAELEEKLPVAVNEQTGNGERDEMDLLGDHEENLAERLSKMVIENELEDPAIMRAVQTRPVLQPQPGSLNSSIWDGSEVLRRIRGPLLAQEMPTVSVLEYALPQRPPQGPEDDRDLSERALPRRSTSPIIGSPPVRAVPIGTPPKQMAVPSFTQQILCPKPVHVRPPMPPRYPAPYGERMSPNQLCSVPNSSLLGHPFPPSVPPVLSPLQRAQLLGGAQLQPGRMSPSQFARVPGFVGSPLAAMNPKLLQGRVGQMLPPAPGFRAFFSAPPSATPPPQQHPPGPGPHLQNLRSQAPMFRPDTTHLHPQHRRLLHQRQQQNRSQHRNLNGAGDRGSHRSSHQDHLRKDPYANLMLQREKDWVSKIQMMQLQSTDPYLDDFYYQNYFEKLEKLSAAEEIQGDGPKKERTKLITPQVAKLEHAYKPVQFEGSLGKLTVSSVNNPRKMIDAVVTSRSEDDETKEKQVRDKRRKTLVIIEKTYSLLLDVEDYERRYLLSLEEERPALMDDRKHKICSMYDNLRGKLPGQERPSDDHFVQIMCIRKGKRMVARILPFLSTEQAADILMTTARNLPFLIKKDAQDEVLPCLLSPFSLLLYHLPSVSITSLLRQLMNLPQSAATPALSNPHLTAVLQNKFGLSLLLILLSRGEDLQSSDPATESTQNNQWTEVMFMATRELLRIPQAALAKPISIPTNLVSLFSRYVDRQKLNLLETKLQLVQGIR
UniProt Q9NYI0, sequence (Q9NYI0 whole entry, looked up): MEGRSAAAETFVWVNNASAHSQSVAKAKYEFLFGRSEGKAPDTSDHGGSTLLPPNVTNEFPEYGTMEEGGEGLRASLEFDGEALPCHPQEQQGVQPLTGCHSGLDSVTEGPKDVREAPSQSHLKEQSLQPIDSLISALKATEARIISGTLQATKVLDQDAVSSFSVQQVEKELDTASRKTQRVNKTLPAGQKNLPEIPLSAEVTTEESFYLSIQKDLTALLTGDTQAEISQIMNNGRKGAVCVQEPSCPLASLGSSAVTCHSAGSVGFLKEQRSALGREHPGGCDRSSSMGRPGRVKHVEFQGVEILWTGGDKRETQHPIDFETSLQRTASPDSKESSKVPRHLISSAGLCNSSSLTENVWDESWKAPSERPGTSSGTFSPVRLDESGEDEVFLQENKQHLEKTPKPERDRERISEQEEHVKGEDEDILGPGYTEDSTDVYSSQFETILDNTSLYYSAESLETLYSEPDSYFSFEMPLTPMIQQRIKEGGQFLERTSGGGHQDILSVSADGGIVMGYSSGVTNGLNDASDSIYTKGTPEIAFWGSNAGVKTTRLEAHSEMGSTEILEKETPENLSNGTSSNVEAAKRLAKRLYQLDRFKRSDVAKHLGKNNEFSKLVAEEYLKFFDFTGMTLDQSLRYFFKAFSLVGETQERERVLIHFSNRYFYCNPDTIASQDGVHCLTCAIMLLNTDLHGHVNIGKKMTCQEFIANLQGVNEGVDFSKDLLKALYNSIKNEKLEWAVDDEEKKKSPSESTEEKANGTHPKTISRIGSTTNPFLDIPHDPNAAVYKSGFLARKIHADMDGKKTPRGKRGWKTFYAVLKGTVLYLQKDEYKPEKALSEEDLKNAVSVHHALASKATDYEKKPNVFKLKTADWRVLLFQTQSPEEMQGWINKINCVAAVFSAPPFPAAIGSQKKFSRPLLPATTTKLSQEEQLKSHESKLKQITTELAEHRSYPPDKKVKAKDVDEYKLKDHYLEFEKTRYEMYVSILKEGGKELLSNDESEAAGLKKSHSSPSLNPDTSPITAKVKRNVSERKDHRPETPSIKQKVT
UniProt P60484, sequence (P60484 whole entry, looked up): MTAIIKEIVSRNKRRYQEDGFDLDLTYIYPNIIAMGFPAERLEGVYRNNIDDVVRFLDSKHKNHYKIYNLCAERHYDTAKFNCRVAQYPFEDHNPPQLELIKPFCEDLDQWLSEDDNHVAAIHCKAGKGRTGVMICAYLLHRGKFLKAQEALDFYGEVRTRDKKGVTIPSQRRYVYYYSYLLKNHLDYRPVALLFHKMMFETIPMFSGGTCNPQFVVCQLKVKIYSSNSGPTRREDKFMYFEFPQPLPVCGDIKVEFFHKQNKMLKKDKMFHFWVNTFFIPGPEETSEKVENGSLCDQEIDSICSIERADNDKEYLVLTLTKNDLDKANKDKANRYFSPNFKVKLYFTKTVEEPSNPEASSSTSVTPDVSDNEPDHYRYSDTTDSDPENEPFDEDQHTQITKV
UniProt Q9BZL4, sequence (Q9BZL4 whole entry, looked up): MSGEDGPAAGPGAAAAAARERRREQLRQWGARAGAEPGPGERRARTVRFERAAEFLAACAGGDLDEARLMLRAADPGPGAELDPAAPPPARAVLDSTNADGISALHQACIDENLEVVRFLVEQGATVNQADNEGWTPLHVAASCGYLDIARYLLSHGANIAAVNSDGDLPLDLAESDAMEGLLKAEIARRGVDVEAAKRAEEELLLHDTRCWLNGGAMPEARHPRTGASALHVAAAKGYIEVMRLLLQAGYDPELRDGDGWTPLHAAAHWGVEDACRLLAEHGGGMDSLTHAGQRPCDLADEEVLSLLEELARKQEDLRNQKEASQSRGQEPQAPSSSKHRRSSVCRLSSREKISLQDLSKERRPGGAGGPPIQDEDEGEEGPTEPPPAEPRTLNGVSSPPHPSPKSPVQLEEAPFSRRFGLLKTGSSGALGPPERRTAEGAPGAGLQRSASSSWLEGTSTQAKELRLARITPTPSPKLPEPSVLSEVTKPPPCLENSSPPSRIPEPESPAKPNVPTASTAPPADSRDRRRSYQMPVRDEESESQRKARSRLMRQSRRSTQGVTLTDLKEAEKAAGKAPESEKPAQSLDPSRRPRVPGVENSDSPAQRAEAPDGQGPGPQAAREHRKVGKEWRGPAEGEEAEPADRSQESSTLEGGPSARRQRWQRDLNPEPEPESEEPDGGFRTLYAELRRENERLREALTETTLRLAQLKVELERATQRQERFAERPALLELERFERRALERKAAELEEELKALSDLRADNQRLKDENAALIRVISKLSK
UniProt Q9Y2I7, sequence (Q9Y2I7 whole entry, looked up): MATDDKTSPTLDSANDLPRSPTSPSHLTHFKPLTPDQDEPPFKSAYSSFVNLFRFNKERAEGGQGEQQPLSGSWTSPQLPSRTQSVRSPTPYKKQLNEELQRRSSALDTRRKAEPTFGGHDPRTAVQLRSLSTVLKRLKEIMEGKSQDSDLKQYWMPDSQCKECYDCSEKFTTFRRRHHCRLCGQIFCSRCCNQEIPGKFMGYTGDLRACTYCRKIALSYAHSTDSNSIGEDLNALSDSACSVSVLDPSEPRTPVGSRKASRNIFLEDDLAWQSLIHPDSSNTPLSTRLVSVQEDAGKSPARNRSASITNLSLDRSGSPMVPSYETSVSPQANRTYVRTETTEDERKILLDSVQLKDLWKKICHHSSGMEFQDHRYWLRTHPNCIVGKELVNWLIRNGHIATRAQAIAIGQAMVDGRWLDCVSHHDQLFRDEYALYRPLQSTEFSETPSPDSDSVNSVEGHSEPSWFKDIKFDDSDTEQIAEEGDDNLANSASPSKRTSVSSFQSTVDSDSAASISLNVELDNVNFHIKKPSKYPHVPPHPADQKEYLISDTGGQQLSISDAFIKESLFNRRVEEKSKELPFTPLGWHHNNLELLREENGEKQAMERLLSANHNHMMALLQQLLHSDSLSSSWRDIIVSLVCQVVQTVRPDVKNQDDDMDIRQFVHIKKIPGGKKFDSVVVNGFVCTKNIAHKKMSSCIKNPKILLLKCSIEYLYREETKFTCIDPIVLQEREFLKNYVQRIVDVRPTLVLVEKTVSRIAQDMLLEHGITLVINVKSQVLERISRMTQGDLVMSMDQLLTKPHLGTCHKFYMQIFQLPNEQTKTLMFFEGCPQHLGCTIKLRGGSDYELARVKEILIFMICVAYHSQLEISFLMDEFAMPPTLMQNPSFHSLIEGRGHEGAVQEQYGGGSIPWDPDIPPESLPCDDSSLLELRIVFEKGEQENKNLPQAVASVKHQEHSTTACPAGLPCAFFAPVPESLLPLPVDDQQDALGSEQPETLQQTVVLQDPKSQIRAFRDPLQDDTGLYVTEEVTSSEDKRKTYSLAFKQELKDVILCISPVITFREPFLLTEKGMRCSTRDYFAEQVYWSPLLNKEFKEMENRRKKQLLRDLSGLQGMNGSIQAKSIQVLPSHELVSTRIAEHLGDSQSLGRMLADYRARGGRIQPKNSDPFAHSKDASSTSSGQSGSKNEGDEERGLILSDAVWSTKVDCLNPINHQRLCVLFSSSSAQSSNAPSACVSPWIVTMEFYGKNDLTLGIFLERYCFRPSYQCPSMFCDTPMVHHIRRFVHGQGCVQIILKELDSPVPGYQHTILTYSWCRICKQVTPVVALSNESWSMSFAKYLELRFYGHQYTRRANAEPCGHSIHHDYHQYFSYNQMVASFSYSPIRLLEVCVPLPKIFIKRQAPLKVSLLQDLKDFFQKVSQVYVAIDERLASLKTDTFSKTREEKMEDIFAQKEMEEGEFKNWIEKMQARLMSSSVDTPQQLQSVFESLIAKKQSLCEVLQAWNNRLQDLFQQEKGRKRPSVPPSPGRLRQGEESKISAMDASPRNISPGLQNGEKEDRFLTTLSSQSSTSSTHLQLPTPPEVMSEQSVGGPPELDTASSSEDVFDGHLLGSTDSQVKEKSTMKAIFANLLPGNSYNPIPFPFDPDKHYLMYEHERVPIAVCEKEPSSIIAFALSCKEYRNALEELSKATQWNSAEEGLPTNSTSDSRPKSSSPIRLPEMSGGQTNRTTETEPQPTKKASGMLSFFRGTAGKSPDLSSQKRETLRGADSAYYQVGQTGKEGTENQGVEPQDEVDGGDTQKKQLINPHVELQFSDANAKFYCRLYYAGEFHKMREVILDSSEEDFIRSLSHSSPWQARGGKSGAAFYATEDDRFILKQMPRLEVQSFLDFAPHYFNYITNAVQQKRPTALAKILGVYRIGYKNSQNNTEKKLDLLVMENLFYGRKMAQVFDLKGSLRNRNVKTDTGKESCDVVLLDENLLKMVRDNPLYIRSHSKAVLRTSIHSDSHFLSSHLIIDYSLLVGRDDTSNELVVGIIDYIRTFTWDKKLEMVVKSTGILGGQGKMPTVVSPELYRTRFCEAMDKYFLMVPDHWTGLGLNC

Target	log2 fold change [1]	log2 fold change (volasertib)	log2 fold change [2]	log2 fold change (epoxomicin)	log2 fold change [3]	log2 fold change [4]	log2 fold change (rosiglitazone)	log2 fold change [5]	log2 fold change [6]	log2 fold change (saracatinib)	log2 fold change (sotrastaurin)	log2 fold change (alvocidib)	log2 fold change [7]	log2 fold change (rucaparib)	log2 fold change [8]	log2 fold change (encorafenib)	log2 fold change (Tubastatin A)	log2 fold change (defactinib)	log2 fold change [9]	log2 fold change [10]
PNN (UniProt Q9H307)	0.248	-0.039	-0.077	-0.07	-0.052	0.021	0.003	0.067	-0.042	-0.037	-0.044	-0.12	-0.067	0.303	-0.071	-0.174				
PARP1 (UniProt P09874)	-0.233	-0.57 (active)	0.162	0.1	-0.088	0.302	0.086	0.027	-0.146	-0.025	-0.104	-0.004	0.094	1.05 (active)	0.038	0.079	0.037	-0.089	-0.04	
POGZ (UniProt Q7Z3K3)	-0.077	-0.293		0.08	-0.088	-0.192		0.006	0.063	-0.134	-0.186	-0.065	0.056	0.196	0.136	-0.02	-0.071	-0.162	-0.043	0.07
POLB (UniProt P06746)	-0.127	-0.073	0.077	0.043	-0.078	0.111		0.016	-0.156	-0.21	-0.16	0.195	0.062	0.095	0.05	0.031	0.138			
POLR2A (UniProt P24928)	0.093	-0.034	0.006	0.004	-0.058	0.022	0.007	-0.052	0.156	-0.012	0.034	0.329 (active)	-0.035	0.126	0.025	0.027	-0.012	0.241	-0.07	0.041
PSD3 (UniProt Q9NYI0)	-0.019	-0.108	0.061									-0.054		-0.03		0.003		-0.004	-0.019	0.004
PSMD13 (UniProt Q9UNM6)	0.075	0.217	0.008	-0.288 (active)	0.012	0.043	0.009	0.02	0.038	-0.073	0	0.061	0.027	0.024	0.043	0.063	0.038	0.068	0.003	-0.01
PATL1 (UniProt Q86TB9)	0.109	0.013		-0.041	-0.022	0.051	0.078	0.104	-0.445 (active)	-0.075	-0.16	-0.127	-0.135	0.131	0.025	0.155	-0.001	-0.078	-0.066	0.007
PCNX1 (UniProt Q96RV3)	0.331	0.132	-0.004	-0.017			0.028							-0.123		0.085	-0.041	0.027	-0.039	-0.064
PHKA1 (UniProt P46020)	0.042	-0.367	0.076	-0.039	-0.019	0.143	-0.038	0.112	-0.045	-0.12	0.058	-0.073	0.101	-0.283	0.027	-0.295	-0.256			
POLR2M (UniProt Q6EEV4)	0.13	0.009	0.002	0.154	0.027		0.097	0.105		0.011	-0.015	-0.178	0.097	-0.145	-0.084	-0.047	-0.131	-0.081	0.026	0.091
PIGT (UniProt Q969N2)	0.02	-0.118	0.035	-0.011	0.019	-0.046	0.014	0.015	0.081	-0.024	-0.023	-0.021	0.029	-0.002	0.013	0.048	-0.052	0.012	-0.015	0.013
PPP1R12C (UniProt Q9BZL4)	0.029	-0.027	0.204	-0.102	-0.094	-0.116	-0.031	0.013	0.029	-0.115	-0.157		0.113	0.184	-0.164	-0.013	0.014	-0.205	0.035	-0.03
PTEN isoform 2 (UniProt P60484)	0.024	0.05			-0.071	-0.016			-0.098				-0.247	-0.108		0.015				
PHC3 isoform 7 (UniProt Q8NDX5)	0.076	-0.163	0.178	0.254	-0.113		0.066				-0.071	-0.057	-0.007	-0.276		0.154				
PIKFYVE (UniProt Q9Y2I7)	-0.182	-0.499 (active)	0.103	-0.031	-0.049	-0.032	0.168	-0.05	-0.239	-0.001	-0.081	-0.175	0.009	0.068	-0.106	0.099	-0.032	-0.033	-0.025	0.032
POLD1 (UniProt P28340)	-0.061	-0.239 (active)	0.053	0.123	0	-0.005	-0.029	-0.03	-0.171	0.018	-0.052	-0.121	-0.01	-0.004	-0.004	0.131	0.055	-0.115	-0.029	0.027
PSME4 (UniProt Q14997)	0.076	0.038	0.04	0.35 (active)	-0.014	-0.069	0.053	0.001	-0.137	-0.006	-0.035	-0.051	-0.027	-0.023	0.067	0.066	0.025	0.037	-0.029	0.02
PHLDB1 isoform 2 (UniProt Q86UU1)	-0.03	-0.222	-0.06	0.061	-0.02	-0.04	0.055	-0.022	-0.585 (active)	-0.02		-0.353	-0.164	0.011	0.066	0.089	-0.023	-0.035	-0.001	-0.034
